In PubChem BioAssay AID1159580 (chemical genetic matrix, 2015):
The campaign covered roughly 5,500 compounds. About 2,000 (36%) were called active. About 18% were inconclusive and are not listed. Cut-off read from the data, not from the text of the source: active = normalized growth mostly below about 0.91 (no sharp cut-off); inconclusive = no clear call, values can overlap the other calls; inactive = mostly above about 0.92. This is one part of the list.

Assay: chemical genetic growth profiling, strain panel (AID 1159580);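 note: tested at 20 µM; growth read once vehicle control cultures reached saturation at 30 °C; 1 = growth at the plate median or of vehicle wells; lower values mean less growth of the strain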
Settings: S. cerevisiae deletion strains, growth OD

Measured: normalized growth

NC(C(=O)O)c1cc(=O)[nH]o1 (centres undefined)
inactive: locus YAL013W, strain DEP1, stronger effect = lower value 1.02 | locus YAL040C, strain CLN3, stronger effect = lower value 1.01 | locus YCL061C, strain MRC1 (second series), stronger effect = lower value 1 | locus YDR150W, strain NUM1, stronger effect = lower value 1 | locus YDR363W, strain ESC2, stronger effect = lower value 1.04 | locus YER002W, strain NOP16, stronger effect = lower value 1.01 | locus YGR229C, strain SMI1, stronger effect = lower value 1.04 | locus YMR263W, strain SAP30, stronger effect = lower value 1 | locus YMR307W, strain GAS1, stronger effect = lower value 1.01 | locus YNL153C, strain GIM3, stronger effect = lower value 1.04 | locus YNL175C, strain NOP13, stronger effect = lower value 1.02 | locus YNL197C, strain WHI3, stronger effect = lower value 0.999 | locus YNL224C, strain SQS1, stronger effect = lower value 0.996 | locus YOR083W, strain WHI5 (second series), stronger effect = lower value 1.01
